Among all 5,500 compounds or so, about 2,000 (36%) were called active. Another 18% or so got no clear call; they are omitted. Rule as the data show it: active = normalized growth mostly below about 0.91 (no sharp cut-off); inconclusive = no clear call, values can overlap the other calls; inactive = mostly above about 0.92. Some of the results follow.
Assay: chemical genetic growth profiling, strain panel (AID 1159580);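 also: tested at 20 µM; growth read once vehicle control cultures reached saturation at 30 °C; 1 = growth at the plate median or of vehicle wells; lower values mean less growth of the strain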
Details: S. cerevisiae deletion strains, growth OD

Measured: normalized growth

CC(C)(C=O)Cc1cc(C(C)(C)C)c(O)c(C(C)(C)C)c1
inactive: locus YAL013W, strain DEP1, stronger effect = lower value 1.02 | locus YAL040C, strain CLN3, stronger effect = lower value 0.968 | locus YER002W, strain NOP16, stronger effect = lower value 0.98 | locus YGR078C, strain PAC10, stronger effect = lower value 1 | locus YMR307W, strain GAS1, stronger effect = lower value 1.02 | locus YNL128W, strain TEP1, stronger effect = lower value 1.02 | locus YNL175C, strain NOP13, stronger effect = lower value 1.02 | locus YNL197C, strain WHI3, stronger effect = lower value 0.989 | locus YNL224C, strain SQS1, stronger effect = lower value 1 | locus YNL322C, strain KRE1, stronger effect = lower value 0.994 | locus YOR083W, strain WHI5 (second series), stronger effect = lower value 1.01 | locus YPL055C, strain LGE1, stronger effect = lower value 1.01

Reference: PubChem BioAssay AID1159580 (chemical genetic matrix, 2015)
